Data on 25 compounds can be found in PubChem BioAssay (NCI).

The panel holds about 83,000 compounds, 20% with a hit somewhere; the sample as a whole holds those more often.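 How to read the values: 0–100, growth inhibition (40 = 60% inhibited); 0, no net growth; -100 to 0, cell death (-40 = 40% of starting cells died; -100 = all dead).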 Unmarked numbers belong to inactive results. Activity calls are given as the source filed them. How the source made its calls: active means growth percent below 10; inactive means the rest.

Holding throughout (test): NCI-60 one-dose screen, 48 h (100 = growth as untreated, 0 = no growth, -100 = all killed)
Common to all, as to conditions: 10 µM unless noted

In assay [1] the test system is T-47D breast.
The test system of assay [2] is BT-549 breast.
The test system of assay [3] is MDA-MB-435 melanoma.
The test system of assay [4] is MCF7 breast.
Assay [5] concerns HCT-116 colon.
In assay [6] the test system is HCC-2998 colon.
Assay [7] deals with KM12 colon.
Assay [8] concerns SW-620 colon.

For the compound `C=CCO[C@H]1CO[C@H]2[C@@H]1OC[C@@H]2Oc1ccc(Nc2ccnc(Nc3ccc(O[C@H]4CO[C@H]5[C@@H]4OC[C@@H]5OCC=C)c(Cl)c3)n2)cc1Cl`, the growth in assay [1] is -39.7% (active); in assay [2], 32.7%; in assay [3], -88.4% (active); in assay [4], -71.1% (active); in assay [5], -29.7% (active); in assay [6], -93.3% (active). The growth in assay [7] is -72.1% (active).

On to `O=C(NC(=S)Nc1ccc(-c2nc3ccccc3[nH]2)cc1)c1ccc2ccccc2c1`, for which the growth in assay [1] was 18.5%; in assay [2] it was 4.76% (active); in assay [3] it was 22.6%; in assay [4], 36.4%; in assay [5], 3.95% (active); in assay [6] it was 66.2%. Further, the growth in assay [7] was 31.3%.

With `COc1cc2nc(Nc3ccc(F)cc3)nc(N)c2cc1OC`, the growth in assay [1] was 83.2%; in assay [2], 93.9%; in assay [3] it was 96.2%; in assay [4], 82.9%; in assay [5], 89.4%; in assay [6], 113%. Moreover, the growth in assay [7] was 94.7%.

`COc1ccc(Cn2cnc3cc(C(=O)Nc4cccc5ccccc45)ccc32)c(OC)c1`: the growth was 59.8% [30 µM] in assay [1]; 30.8% [30 µM] in assay [2]; -44.5% [30 µM] (active) in assay [3]; 11.8% [30 µM] in assay [4]; 10.3% [30 µM] in assay [5]; 6.79% [30 µM] (active) in assay [6]. Besides, in assay [7], the growth was 2.44% [30 µM] (active).

In the case of `O=C1C=CC(=Nc2cc(Br)c(O)c(Br)c2)C=C1`, the growth was 70.7% in assay [1]; 55.1% in assay [2]; 36.1% in assay [3]; 40.1% in assay [4]; 43.5% in assay [5]; 102% in assay [6]. The growth in assay [7] was 94.7%.

In the case of `O=c1cc(-c2ccc(OCc3ccccc3)cc2)oc2c(I)c(OCc3ccccc3)cc(OCc3ccccc3)c12`, the growth in assay [1] was 104%; in assay [2] it was 101%; in assay [3], 102%; in assay [4], 101%; in assay [5] it was 95.8%; in assay [6] it was 105%. The growth in assay [7] was 91.8%.

Turning to `CC1(C)CC(=O)c2c(ccc(C(=O)C[C@H](N)CO)c2N)O1`, the growth in assay [1] was 53.8%; in assay [2], 25%; in assay [3], 52.3%; in assay [4], 13.3%; in assay [6] it was 9.33% (active); in assay [7] it was 16%.

For `CC1=CC(=O)C(C(C)C)=CC1=Nc1cc(Br)c(O)c(Br)c1`, the growth was 75.5% in assay [1]; 26.4% in assay [2]; -11.7% (active) in assay [3]; 23.2% in assay [4]; 1.14% (active) in assay [5]; -43.5% (active) in assay [6]. For the same compound, in assay [7], the growth is -1.83% (active).

Regarding `CCOC(=O)c1ccc(-c2ccc3cc(OC)ccc3c2)nc1C`, the growth in assay [1] was 91.6%; in assay [2], 104%; in assay [3] it was 94.3%; in assay [8], 102%; in assay [7] it was 100%.

With `COc1ccc(OC)c(/C=C2\COc3ccc(O)c(O)c3C2=O)c1`, the growth in assay [1] is 25.2%; in assay [2], 39%; in assay [3] it was 12.1%; in assay [4], 14.9%; in assay [5] it was 3.33% (active); in assay [7], 16.4%.

`CCOC(=O)C(O)C(O)(c1ccccc1)c1ccccc1` (stereo unspecified): the growth was 93.6% in assay [1]; 103% in assay [2]; 111% in assay [3]; 93.5% in assay [4]; 101% in assay [7].

For `O=C(Nc1ccccn1)[C@H](O)[C@@H](O)C(=O)N1CCOCC1`, the growth is 100% in assay [1]; 114% in assay [2]; 111% in assay [3]; 110% in assay [4]; 99.3% in assay [5]; 116% in assay [6]. Further, in assay [7], the growth is 108%.

Consider `O=C1/C(=C/c2ccccc2[N+](=O)[O-])COc2ccc(O)c(O)c21`, for which the growth in assay [1] is 12.4%; in assay [2], 21.3%; in assay [3] it was -62.2% (active); in assay [4], 6.98% (active); in assay [5], -15.4% (active); in assay [6], -46.5% (active). For the same compound, in assay [7], the growth is -3.65% (active).

Regarding `Nc1nc(Nc2ccc(Cl)cc2)nn1S(=O)(=O)c1ccc(-c2ccc(F)cc2)cc1`, the growth in assay [1] is 68.6%; in assay [2], 108%; in assay [8] it was 95.5%; in assay [4] it was 58.2%; in assay [5], 75.1%; in assay [6], 82.9%. The growth in assay [7] was 61.2%.

Turning to `Cc1nc(-c2ccccc2)cc2c(O)c(C(=O)N/N=C/c3ccc(N(C)C)cc3)[nH]c(=O)c12`, the growth in assay [1] was 76.5%; in assay [2], 103%; in assay [3] it was 86.8%; in assay [8] it was 75%; in assay [5], 57.6%; in assay [6], 95.2%. Besides, the growth in assay [7] is 82.3%.

Turning to `Nc1ccn(C2OC(F)(CO)C(O)C2F)c(=O)n1` (stereo unspecified), the growth in assay [1] is 55.3%; in assay [2], 44.4%; in assay [3] it was 52.9%; in assay [8], 52.1%; in assay [5] it was 35.3%; in assay [6], 48.3%. Besides, the growth in assay [7] is 59.2%.

On to `COc1cc(C(=O)Nc2cc(O)c(CC=C(C)C)c(O)c2)cc2c1O[C@]1(C)CC[C@@H](O)C(C)(C)[C@H]1C2`, for which the growth in assay [1] is 3.79% (active); in assay [2], 29.6%; in assay [3] it was 24.9%; in assay [4], 6.62% (active); in assay [5], 13.2%; in assay [6], 7.4% (active). Also, the growth in assay [7] was 18.2%.

Regarding `COc1cc2cc(Oc3ccc(NC(=O)Nc4cc(C(F)(F)F)cc(C(F)(F)F)c4)cc3)c(C)nc2cc1OCCN1CCCCC1`, the growth was -39.7% (active) in assay [1]; 94.3% in assay [2]; -84.4% (active) in assay [8]; -84.8% (active) in assay [4]; -76.8% (active) in assay [5]; -94.5% (active) in assay [6]. In addition, the growth in assay [7] was -78.5% (active).

Turning to `CN1CCN(c2ccc3nc(/N=C/c4ccc5sc(-c6ccc([N+](=O)[O-])cc6)nc5c4)sc3c2)CC1`, the growth in assay [1] was 96%; in assay [2], 92.4%; in assay [8], 116%; in assay [4], 94.7%; in assay [6] it was 101%; in assay [7], 105%.

Regarding `O=C1Nc2ccccc2/C1=N/N=C/c1ccsc1`, the growth in assay [1] is 87%; in assay [2], 112%; in assay [4], 49.5%; in assay [5] it was 103%; in assay [6] it was 108%; in assay [7] it was 102%.

Consider `O=C(NCOC(O)C(Cl)(Cl)Cl)NCOC(O)C(Cl)(Cl)Cl` (stereo unspecified), for which the growth in assay [1] is 89.5%; in assay [2], 101%; in assay [8], 108%; in assay [4] it was 89.6%; in assay [5], 99.9%; in assay [6] it was 118%. For the same compound, the growth in assay [7] is 109%.

For the compound `C=C1C(=O)O[C@H]2[C@H]1CC/C(COC(=O)/C=C\C(=O)NCc1ccc(Cn3c(=O)sn(-c4ccc(C#N)cc4)c3=O)cc1)=C\CC[C@@]1(C)O[C@@H]21`, the growth in assay [1] was -59.9% (active); in assay [2], -57.5% (active); in assay [8], -64% (active); in assay [4], -51.8% (active); in assay [5], -55.7% (active); in assay [6], -79.1% (active). Also, the growth in assay [7] was -71.7% (active).

For `COc1ccc(C(=O)/C=C/C23c4ccccc4C(c4ccccc42)C2C(=O)NC(=O)C23)cc1` (stereo unspecified), the growth was 86.2% in assay [1]; 97.1% in assay [2]; 110% in assay [8]; 89% in assay [4]; 83.2% in assay [5]; 97.3% in assay [7].

As for `CC(=O)C(C(C)=O)c1nc2sc3cc(Cl)ccc3n2c(=N)c1C#N`, the growth is 75.8% in assay [1]; 111% in assay [3]; 95.9% in assay [8]; 57.9% in assay [4]; 87.5% in assay [5]; 106% in assay [6]. Also, the growth in assay [7] was 82.4%.

`Cc1cc(NS(=O)(=O)c2ccccc2)c(OS(=O)(=O)c2ccccc2)cc1C`: the growth in assay [1] was 109%; in assay [3], 122%; in assay [8] it was 107%; in assay [4], 93.7%; in assay [5] it was 96.1%; in assay [6], 106%. For the same compound, the growth in assay [7] is 107%.
